# Experimental data as given in PubChem BioAssay (NCI).
# The panel holds about 79,000 compounds, 15% with a hit somewhere; the sample as a whole holds those more often. Values without a mark were called inactive. Activity calls are given as the source filed them. No stated cut-off is given here; in the data, active means growth inhibition above about 70%; inactive means the rest.
# Tests used:
# [1] = NCI Yeast Anticancer Drug Screen. Data for the rad50 strain (AID 155);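 further: 0% = growth of vehicle-only cultures of the same strain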; conditions: S. cerevisiae rad50 strain growth inhibition; at 50.0 µM; active compounds read high
# Summary of the method: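 Compounds were tested on a yeast strain with an engineered DNA damage repair alteration; the reported value is growth inhibition normalised to vehicle treatment.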
# [2] = NCI Yeast Anticancer Drug Screen. Data for the mec2-1 strain (AID 157); conditions: S. cerevisiae mec2-1 strain, at 50.0 µM, active compounds read high
# Summary of the method: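 Yeast mec2-1 mutant treated with compound. Readout: growth inhibition vs vehicle controls.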
# [3] = NCI Yeast Anticancer Drug Screen. Data for the sgs1 mgt1 strain (AID 161);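 further: 0% = growth of cultures given vehicle only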; conditions: S. cerevisiae sgs1 mgt1 strain, at 50.0 µM, active compounds read high
# Summary of the method: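 Genetically altered yeast, compound exposure, growth inhibition relative to vehicle.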
# [4] = NCI Yeast Anticancer Drug Screen. Data for the cln2 rad14 strain (AID 165);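 further: 0% = growth equal to vehicle treated cultures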; conditions: S. cerevisiae cln2 rad14 strain, at 50.0 µM, active compounds read high
# Summary of the method: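 cln2 rad14 yeast strain; compound exposure; growth inhibition read vs vehicle controls.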
# [5] = NCI Yeast Anticancer Drug Screen. Data for the bub3 strain (AID 167); conditions: S. cerevisiae bub3 mutant strain, at 50.0 µM, active compounds read high
# Summary of the method: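 Growth of a checkpoint-deficient yeast mutant is measured after compound exposure. Values represent inhibition relative to vehicle.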
# [6] = NCI Yeast Anticancer Drug Screen. Data for the mlh1 rad18 strain (AID 175); conditions: S. cerevisiae mlh1 rad18 strain growth inhibition; at 50.0 µM; active compounds read high
# Summary of the method: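 Yeast w/ defined DNA-repair lesions; compound exposure; growth vs vehicle controls → % inhibition.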
Compound,growth inhibition [1],growth inhibition [2],growth inhibition [3],growth inhibition [4],growth inhibition [5],growth inhibition [6]
COC(=O)C1CC2c3[nH]c4ccccc4c3CCN2C1 (stereo not given),-4.85%,-8.25%,-17.1%,-11.4%,-4.1%,-10.5%
Cc1sc2ncnc(Cl)c2c1C,1.95%,13.2%,-1.4%,-23%,4.45%,4.05%
CCCCC(CCC)OC(=O)Nc1cccc2ccccc12 (stereo not given),35.1%,0.35%,3.35%,-16.1%,-0.15%,40%
CC1=CC(=O)N2C(OC[C@@H]2c2ccccc2)O1 (stereo not given in full),3.5%,-11.8%,-12.9%,9.95%,-18.9%,-21.4%
CC(=C/c1ccccc1)/C=C1/SC(=S)N(C=C2C(=O)NC(=O)NC2=O)C1=O,54.9%,54.1%,32.4%,50.2%,50.5%,43.2%
COc1cc(O)c2c(c1)C(=O)c1cc3c(c(O)c1C2=O)CC(OC)C(C)(O)C3O (stereo not given),90.5% (active),91.3% (active),91.8% (active),88.5% (active),91.8% (active),91.2% (active)
O=C1c2ccccc2-c2cccc(I)c21,15.6%,-8.7%,-5.55%,6.95%,0.1%,-7.4%
COc1ccc(C(O)C2CC(=O)NN=C2C)cc1OC (stereo not given),8.05%,-0.85%,-3.3%,6.7%,8.7%,-1.7%
CCSc1nnc2c(-c3ccccc3)n[nH]c2n1,-0.75%,-0.05%,-21.8%,-25.9%,-27.6%,-12.1%
Cc1ccc(N=C2SC(c3ccc(C)cc3)(c3ccc(C)cc3)c3ccccc32)cc1,-35%,11.2%,-3.9%,-4.75%,-7.15%,-16.1%
